Measured values as given in article PMC4336329 (PLoS ONE, 2015).
Out of some 310,000 compounds screened, about 14,000 (4.5%) showed an effect of 50% or more. The effect is printed as a negative number. For the sample, strong results were picked, then their nearest neighbours and some compounds at random.

Target: human ether-à-go-go-related gene (hERG) potassium channel (human, UniProt Q12809)
Assay: primary screen, population patch clamp on CHO cells stably expressing hERG; higher = less effect of the substance
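Also: peak tail current of the secondary pulse compared with the same well before compound.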

Sequence of human ether-à-go-go-related gene (hERG) potassium channel (Q12809 whole entry, looked up): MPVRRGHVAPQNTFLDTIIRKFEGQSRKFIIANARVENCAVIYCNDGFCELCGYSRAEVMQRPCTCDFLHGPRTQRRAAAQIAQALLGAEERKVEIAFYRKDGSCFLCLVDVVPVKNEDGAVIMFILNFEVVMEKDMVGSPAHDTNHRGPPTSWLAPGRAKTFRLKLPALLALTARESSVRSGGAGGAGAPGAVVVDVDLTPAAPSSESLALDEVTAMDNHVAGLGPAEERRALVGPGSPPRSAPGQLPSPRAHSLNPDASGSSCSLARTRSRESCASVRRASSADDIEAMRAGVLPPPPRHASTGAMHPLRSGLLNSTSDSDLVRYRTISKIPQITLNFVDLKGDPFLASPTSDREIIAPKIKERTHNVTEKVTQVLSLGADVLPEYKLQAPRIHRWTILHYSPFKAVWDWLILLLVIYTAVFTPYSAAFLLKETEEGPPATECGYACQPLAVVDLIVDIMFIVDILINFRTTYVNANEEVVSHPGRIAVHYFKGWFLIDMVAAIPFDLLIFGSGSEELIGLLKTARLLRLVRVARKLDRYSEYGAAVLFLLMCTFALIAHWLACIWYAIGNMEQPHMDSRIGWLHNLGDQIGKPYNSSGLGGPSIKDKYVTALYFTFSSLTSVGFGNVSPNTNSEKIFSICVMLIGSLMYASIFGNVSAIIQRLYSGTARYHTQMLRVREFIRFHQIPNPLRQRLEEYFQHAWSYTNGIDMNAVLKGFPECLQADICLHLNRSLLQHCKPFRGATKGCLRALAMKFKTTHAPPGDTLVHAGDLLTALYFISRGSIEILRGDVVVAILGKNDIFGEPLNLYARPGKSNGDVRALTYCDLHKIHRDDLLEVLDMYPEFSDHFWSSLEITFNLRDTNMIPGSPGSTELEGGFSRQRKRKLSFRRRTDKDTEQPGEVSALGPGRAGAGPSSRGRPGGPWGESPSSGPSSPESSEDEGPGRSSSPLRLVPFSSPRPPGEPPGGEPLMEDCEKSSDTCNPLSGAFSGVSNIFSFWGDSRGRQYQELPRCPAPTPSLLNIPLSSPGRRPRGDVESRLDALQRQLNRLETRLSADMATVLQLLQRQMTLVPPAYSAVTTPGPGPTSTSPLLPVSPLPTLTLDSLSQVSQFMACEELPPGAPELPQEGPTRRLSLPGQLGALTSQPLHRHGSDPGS

| SMILES | hERG current change (%, negative = inhibition) at 10uM [%] |
| --- | --- |
| O=C(/C=C/c1ccccc1)N1CCOCC1 | 13.9 |
| CCN1C(=O)[C@H]2[C@@H](c3ccc(C)cc3)N3C(=O)N(c4cccc(F)c4)C(=O)[C@@]3(C)[C@H]2C1=O | 3.13 |
| COc1cc(OC)nc(Oc2ccccc2C(=O)Oc2cccc(C)c2)n1 | 7.95 |
| COC(=O)c1[nH]c2ccc(Br)cc2c1NC(=O)CN1CCN(C2CCCCC2)CC1 | -78.7 |
| O=C(N/N=C/c1ccc(N2CCOCC2)cc1)c1ccc(NS(=O)(=O)c2cccs2)cc1 | 9.69 |
| CCN1CCN(CCCNC(=O)c2ccc3c(c2)NC(=O)/C(=C\c2cccc(C)c2)S3)CC1 | -38.6 |
| Cc1ccsc1-c1nc(CN2CCCC2c2ccc(F)cc2)c(C)o1 (stereo not shown) | 24.9 |
| OC(CN1CCN(c2ccccn2)CC1)Cn1c2ccc(Cl)cc2c2cc(Cl)ccc21 (stereo not shown) | 0.599 |
| CC(=O)c1ccc(-n2c(C)ccc2-c2ccccc2)cc1 | 1 |
| O=C(CSc1nc(NS(=O)(=O)c2ccccc2)cc(=O)[nH]1)Nc1ccccc1C(F)(F)F | 9.04 |
| CCc1cc(C(c2ccncc2)N2CCN(C)CC2)c(NC(=O)c2ccccc2)s1 (stereo not shown) | -40.2 |
| CC(C)CCn1c(=O)c2ccccc2n2c(CN(C)Cc3ccccc3)nnc12 | -80.7 |
| O=c1cc(-c2ccc(O)cc2)oc2cc(O)cc(O)c12 | -2.23 |
| CSc1ccc(-c2nc(CSCC(=O)NCCCN3CCCC3=O)c(C)o2)cc1 | -14.4 |
| CC1(C)CC(=O)N(CC(=O)NC2CCCC2)c2ccccc2S1(=O)=O | 11.7 |
| Cc1cc(C)c(C#N)c(SCc2ccccc2C)n1 | 17.7 |
| CC1(C)CC(=O)C2=C(C1)Oc1ncn(CCO)c(=N)c1C2c1ccccc1 (stereo not shown) | -35.3 |
| CCCCN(CC)CCNC(=O)c1cc2cc3ccc(Cl)cc3nc2o1 | -72.5 |
| NS(=O)(=O)c1cc(C(=O)O)cc(N2CCCC2)c1Oc1ccccc1 | 0.0774 |
| CS(=O)(=O)c1nc(-c2ccccc2)cc(-c2ccccc2)c1C#N | 8.33 |
| CC(=O)Nc1ccc(OCC(=O)NCc2ccccc2)cc1 | 19 |
| Cc1nc2ccccn2c1C(=O)N/N=C/c1ccc([N+](=O)[O-])o1 | -64.1 |

| SMILES | hERG current change (%, negative = inhibition) at 10uM [%] |
| --- | --- |
| CCC(=O)Nc1ccc(S(=O)(=O)Nc2ccc(Cl)nn2)cc1.Cl | 11.7 |
| COc1cc(OC)nc(NC2OC(=O)c3ccccc32)n1 (stereo not shown) | 0.248 |
| COCCNC(=O)c1ccc(N2CC3CC(C2)c2cccc(=O)n2C3)c([N+](=O)[O-])c1 (stereo not shown) | 21.4 |
| Fc1cccc(Cl)c1Cn1nnc(-c2ccc3c(c2)OCO3)n1 | -1.37 |
| O=C(c1cc(S(=O)(=O)N2CCOCC2)ccc1F)N(CCc1ccccc1)Cc1ccccc1 | -4.37 |
| C[N+]1(C)[C@@H]2CC[C@H]1CC(OC(=O)C(c1ccccc1)c1ccccc1)C2.[I-] (stereo partly shown) | 18 |
| COC(=O)c1c(NC(=O)c2ccccc2)sc2c1CC(C)(C)NC2(C)C | -5 |
| COc1cccc(NC(=O)CN(C)C(C)C(=O)Nc2ccc(S(=O)(=O)N3CCCC3)cc2)c1 (stereo not shown) | -0.933 |
| O=C(N=C1SC2CS(=O)(=O)CC2N1Cc1ccc(F)cc1)C1CCCO1 (stereo not shown) | -5.58 |
| COc1ccccc1Oc1ccc2c(c1)C(=O)N(c1ccccc1)C2=O | -3.59 |
| Cc1cc(C)c(C)c(OCCOCCNCc2ccccc2)c1.O=C(O)C(=O)O | -54.2 |
| NC(=O)[C@@H]1CCCN1Cc1nc(Cc2cccc(C(F)(F)F)c2)no1 | 8.45 |
| Brc1csc(C=Nc2ccc3c(c2)OCCOCCOCCOCCO3)c1 | -73.5 |
| COc1ccc(C(=O)NC(=S)Nc2ccc3[nH]c(=O)[nH]c3c2)cc1 | 15.5 |
| O=C(NC1CCS(=O)(=O)C1)/C(=C\c1ccco1)NC(=O)c1ccccc1 (stereo not shown) | 1.36 |
| Cc1nn(C2CCOC(C)(C)C2)c2c1C(c1ccc(OC(C)C)cc1)SCC(=O)N2 (stereo not shown) | -15.5 |
| CN(C)c1cc2c(cc1NS(=O)(=O)c1ccccc1)n(C)c(=O)n2C | 10.5 |
| CCc1ccc(NC(=S)NC2CCN(Cc3ccccc3)CC2)cc1 | -36.9 |
| COCC1CCCN(Cc2cn(-c3ccccc3)nc2-c2ccc3c(c2)OCO3)C1 (stereo not shown) | -65.7 |
| CCn1ccc(C(=O)NC2=NCCS2)n1 | -3.73 |
| O=C(CCl)Nc1cccc(Oc2ccccc2)c1 | -22.4 |
| N#Cc1cc([N+](=O)[O-])ccc1NC(=O)CSc1n[nH]c(=O)n1C1CC1 | 1.42 |

| SMILES | hERG current change (%, negative = inhibition) at 10uM [%] |
| --- | --- |
| O=C(COC(=O)C1(c2ccccc2F)CCCC1)Nc1ncc(C(F)(F)F)cc1Cl | -10.1 |
| CN1C(=O)CC(c2ccccc2)C1=O (stereo not shown) | 3.18 |
| COC(=O)c1cc(S(=O)(=O)NC2CCCCC2)cn1C | 10.5 |
| CCOC(=O)c1cnn(-c2ccccc2)c1NC(=O)CSc1nnc(-c2cccs2)n1CC | -69.5 |
| FC(F)(F)c1cccc(Nc2cc(-c3ccccc3)nc3ncnn23)c1 | 13.5 |
| O=C(Nc1cc(S(=O)(=O)N2CCCCC2)ccc1Cl)c1ccncc1 | -50.2 |
| Cc1cc(NC(=O)CSCC(=O)N(C)Cc2ccc(Cl)c(Cl)c2)no1 | -9.94 |
| O=C(c1ccc(=O)oc1)N1CCN(C(c2ccccc2)c2ccccc2)CC1 | -32.2 |
| CC1=C(C(=O)N2CCCC(CCC(=O)NCc3ccc(F)c(F)c3)C2)OCCO1 (stereo not shown) | 3.36 |
| CCOC(=O)c1c(CN2CCOCC2)n(-c2ccccc2)c2cc(Br)c(O)cc12.Cl | -7.35 |
| Cc1ccc(-c2nn3nnnc3c3ccccc23)cc1 | 14.3 |
| Cc1nn(Cc2c(F)c(F)c(F)c(F)c2F)c(C)c1NC(=O)c1cccc(COc2ccc(Cl)cc2)c1 | 2.49 |
| CCC1(C)Cc2c(sc3nc(SC)nc(NCCN(C)C)c23)CO1 (stereo not shown) | -42.9 |
| N/C(=N\OC(=O)c1ccccc1Br)c1ccc([N+](=O)[O-])cc1 | -14.4 |
| N/C(=N\OC(=O)c1ccc(OCC(F)(F)F)nc1)c1ccc(Cl)cc1 | 19.5 |
| CCNC(=O)CSc1nc(-c2ccc(F)cc2)cs1 | 21.2 |
| N#Cc1ccc(OCC(=O)N2CCN(S(=O)(=O)c3cccc(Cl)c3)CC2)cc1 | -71.4 |
| CCOC(=O)N1CCC(N2CCN(Cc3ccccc3)C(CCO)C2)CC1 (stereo not shown) | -9.9 |
| Cl.O=C(c1ccco1)N1CCN(Cc2nnnn2CC2CCCO2)CC1 (stereo not shown) | -3.16 |
| CCOC(=O)c1ccc(NC(=S)N(CCCN2CCCC2)Cc2cccs2)cc1 | -67.5 |
